Reference: PubChem BioAssay (Tox21)
Inconclusive results are not listed. Where a call stands in place of a potency, no number is given. Calls of active or inactive are those of the source. Calls follow the shape of the dose curve; as a rule, active = well fitted cell-killing curve with a large enough effect in the repeat runs; inconclusive = weak or mixed curves, or effect the other way; inactive = flat fitted curve, though single readings scatter.
Potency is read from the fitted curve at half-maximal effect.

Assay: qHTS RealTime-Glo MT Cell Viability Assay in HepG2 cells - 40 hour (AID 1224870); also: nearly all actives have a fitted effect of over 50% in size
Conditions: RealTime-Glo luminescence; series mostly up to 76.8 µM
Source text: National Center for Advancing Translational Sciences [NCATS]
NIH Chemical Genomics Center [NCGC]
U.S. Environmental Protection Agency [EPA]
National Institutes of Environmental Health Sciences [NIEHS]
National Toxicology Program [NTP]
U.S. Food and Drug Administration [FDA]
Measure of cell viability is critical in the cell-base assay. Analysis of cell viability is necessary for the characterization of cell responses to cytotoxic drugs and environmental stress. A RealTime-Glo MT Cell Viability Assay to monitor cell viability in real time of continues cell culture during 40 hours of compound treatment was used to screen Tox21 10K library compounds in HepG2 cells. The RealTime-Glo MT Cell Viability Assay is a nonlytic, homogeneous, bioluminescent method to measure cell viability in real time using a simple, plate-based method. The assay involves adding NanoLuc luciferase and a cell-permeant prosubstrate to cells in culture. Viable cells reduce the proprietary prosubstrate to generate a substrate for NanoLuc luciferase. This substrate diffuses from cells into the surrounding culture medium, where it is rapidly used by the NanoLuc Enzyme to produce a luminescent signal. The signal correlates with the number of viable cells, making the assay well suited for cytotoxicity studies.
Tox21 Assay Protocol Summary:
The mixture of HepG2 cell suspension and reagents were dispensed at 600cells/6 ul/well in 1536-well tissue culture treated black solid bottom plates using a Multidrop dispenser. After the assay plates were incubated at a 37 C/5% CO2 incubator for 5 hours, 23 nL of compounds dissolved in DMSO, positive and negative controls was transferred to the assay plate by a pintool work station. The plates were incubated at 37 C for 40 hours. The luminescence intensity were measured at 0h, 8h, 16h, 24h, 32h and 40h time points using ViewLux plate reader during compound treatment.
In the case of `Cc1ccccc1CCl`, the Potency is reported as “inactive”. For `Nc1nc(N)nc(N)n1`, the Potency was “inactive”. In the case of `N#Cc1cc(I)c(O)c(I)c1`, the Potency is reported as “inactive”. For `COc1cc(Cl)c(OC)cc1Cl`, the Potency was “inactive”. For `CCCCc1c(C)nc(NCC)nc1OS(=O)(=O)N(C)C`, the Potency was “inactive”. In the case of `CCBr`, the Potency is reported as “inactive”. In the case of `Clc1ccc(C2(Cn3cncn3)CC(Br)CO2)c(Cl)c1` (stereo not given), the Potency is reported as “inactive”. With `ClC=C(Cl)Cl` the Potency was “inactive”. In the case of `O=C1C(Cl)C(CCl)CN1c1cccc(C(F)(F)F)c1` (stereo not given), the Potency is reported as “inactive”. With `CC(C)(CCl)C(=O)Cl` the Potency was “inactive”. In the case of `COC(C)(C)CCC[C@H](C)C/C=C/C(C)=C/C(=O)OC(C)C`, the Potency is reported as “inactive”. With `CCC(Cl)CCl` (stereo not given) the Potency was “inactive”. In the case of `O=C(CBr)c1ccccc1`, the Potency is reported as “inactive”. For `Cn1cc[n+](C)c1` (tested in a mixture with another compound), the Potency was “inactive”. With `O=C(Nc1ccccc1)Nc1ccnc(Cl)c1` the Potency was “inactive”. In the case of `CCCC(Cn1cncn1)c1ccc(Cl)cc1Cl` (stereo not given), the Potency is reported as “inactive”. With `Cc1ccc(-c2c(Cl)nc(C#N)n2S(=O)(=O)N(C)C)cc1` the Potency was “inactive”. For `Nc1ccc([N+](=O)[O-])cc1[N+](=O)[O-]`, the Potency was “inactive”. For `CCCCN=C=O`, the Potency was “inactive”. For `COc1cc(CC(C)N)cc2c1OCO2` (stereo not given), the Potency was “inactive”. In the case of `O=C(Nc1ccccc1)Nc1cnns1`, the Potency is reported as “inactive”. In the case of `COP(=O)(OC)O/C(=C/Cl)c1cc(Cl)c(Cl)cc1Cl`, the Potency is reported as “inactive”. With `C=CC(=O)NCNC(=O)C=C` the Potency was “inactive”. For `COC(=O)C(Br)CBr` (stereo not given), the Potency was “inactive”. For `CCOC(=O)CBr`, the Potency was “inactive”. For `CCOS(C)(=O)=O`, the Potency was “inactive”. For `CCCN(CCCl)c1c([N+](=O)[O-])cc(C(F)(F)F)cc1[N+](=O)[O-]`, the Potency was “inactive”. In the case of `CCOc1nc(F)cc2nc(S(=O)(=O)Nc3c(Cl)cccc3Cl)nn12`, the Potency is reported as “inactive”. In the case of `NCCCNCCCN`, the Potency is reported as “inactive”. In the case of `O=C(NC(=O)c1c(F)cccc1F)Nc1cc(Cl)c(Oc2ncc(C(F)(F)F)cc2Cl)c(Cl)c1`, the Potency is reported as “inactive”. In the case of `O=S(=O)(Cl)c1ccccc1`, the Potency is reported as “inactive”. In the case of `COC1=CC(=O)O[C@@H](CCc2ccccc2)C1`, the Potency is reported as “inactive”. In the case of `C=CC(C)=O`, the Potency is reported as “inactive”. With `Nc1nc(=S)[nH][nH]1` the Potency was “inactive”. In the case of `CC(Cl)Cl`, the Potency is reported as “inactive”. For `CC(=O)CCC(C)=O`, the Potency was “inactive”. With `Clc1cc(C(Cl)(Cl)Cl)cnc1Cl` the Potency was “inactive”. With `c1ccc(CN2CCNCC2)cc1` the Potency was “inactive”. For `NC(=O)CI`, the Potency was 6.22 µM (active). For `CC/C(=N\OC/C=C/Cl)C1=C(O)CC(C2CCOCC2)CC1=O` (stereo not given), the Potency was “inactive”.
